A short description of experiment [1]: CEETOX_H295R_11DCORT: CeeTox H295R High-throughput Steroidogenesis Assay for 11-Deoxycortisol (11DCORT) (AID 2283432). The conditions noted are these: actives raise or lower the signal. A digest of the protocol:
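H295R cells prestimulated 48 h with 10 uM forskolin, then exposed 48 h to chemical in 0.1% DMSO. 11-Deoxycortisol in medium quantified by HPLC-MS/MS after MTBE extraction; bidirectional fit versus DMSO. MTT viability read in same wells.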

Experiment [2] in a line: CEETOX_H295R_OHPREG: CeeTox H295R High-throughput Steroidogenesis Assay for OH-Pregnenolone (OHPREG) (AID 2283434). Particulars: actives raise or lower the signal. The procedure, abridged:
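H295R cells pre-stimulated 48 h with 10 uM forskolin, then exposed 48 h to chemical in 0.1% DMSO. 17alpha-hydroxypregnenolone in medium quantified by MTBE extraction and HPLC-MS/MS; bidirectional fit versus DMSO, viability checked by MTT.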

Experiment [3] can be described thus: CEETOX_H295R_ANDR: CeeTox H295R High-throughput Steroidogenesis Assay for Androstenedione (ANDR) (AID 2283436). The conditions noted are these: actives raise or lower the signal. A digest of the protocol:
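H295R cells, following OECD 456 with minor changes, exposed to chemicals for 48 h. Androstenedione in the medium was quantified by HPLC-MS/MS after MTBE extraction. Fitting was bidirectional versus DMSO; chemicals were diluted until MTT viability was ≥70%.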

Experiment [4] is described as follows: CEETOX_H295R_CORTIC: CeeTox H295R High-throughput Steroidogenesis Assay for Corticosterone (CORTIC) (AID 2283437).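 Further: corticosterone secreted into medium quantified by mass spectrometry.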 Particulars: actives raise or lower the signal. A digest of the protocol: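 H295R adrenal cells prestimulated 48 hours with 10 uM forskolin, then exposed 48 hours to chemical in 0.1% DMSO. Corticosterone in medium measured by HPLC-MS/MS after MTBE extraction; MTT viability in the same wells; bidirectional fit versus DMSO.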

Experiment [5] in a line: CEETOX_H295R_CORTISOL: CeeTox H295R High-throughput Steroidogenesis Assay for Cortisol (AID 2283438).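 Further: cortisol secreted into medium quantified by LC-MS/MS.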 Particulars: actives raise or lower the signal. The procedure, abridged: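 H295R human adrenal cells were prestimulated 48 h with 10 uM forskolin, then exposed 48 h to test chemical (0.1% DMSO final). Medium cortisol was quantified by HPLC-MS/MS after MTBE extraction; bidirectional fitting relative to DMSO baseline.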

Experiment [6] is described as follows: CEETOX_H295R_DOC: CeeTox H295R High-throughput Steroidogenesis Assay for DOC (AID 2283439). Particulars: actives raise or lower the signal. A digest of the protocol:
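H295R adrenal cells prestimulated 48 h with 10 uM forskolin, then exposed 48 h to test chemical (0.1% DMSO final). Medium 11-deoxycorticosterone extracted with MTBE, quantified by HPLC-MS/MS; bidirectional fit versus DMSO baseline; MTT viability in same wells.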

Experiment [7] can be described thus: CEETOX_H295R_ESTRADIOL: CeeTox H295R High-throughput Steroidogenesis Assay for Estradiol (AID 2283440).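 Further: estradiol secreted into medium quantified by LC-MS/MS after dansyl derivatisation.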 Particulars: actives raise or lower the signal. The procedure, abridged: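 H295R, 48 h forskolin (10 uM) prestim → 48 h compound, 0.1% DMSO final. Estradiol in medium: MTBE extraction, dansyl chloride derivatization, LC-MS/MS. Fit bidirectional vs DMSO baseline; MTT viability in same wells.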

Experiment [8] is described as follows: CEETOX_H295R_ESTRONE: CeeTox H295R High-throughput Steroidogenesis Assay for Estrone (AID 2283441).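 Further: estrone secreted into medium measured by LC-MS/MS after dansyl derivatization.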 Particulars: actives raise or lower the signal. A digest of the protocol:
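H295R cells; 48 h forskolin (10 uM) prestimulation; 48 h compound exposure, 0.1% DMSO final. Medium estrone: MTBE extraction, dansyl derivatization, HPLC-MS/MS. Bidirectional fit vs DMSO.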

Experiment [9] can be described thus: CEETOX_H295R_PROG: CeeTox H295R High-throughput Steroidogenesis Assay for Progesterone (PROG) (AID 2283442). Particulars: actives raise or lower the signal. A digest of the protocol: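 Progesterone read-out: HPLC-MS/MS on MTBE extracts of conditioned medium after 48 h chemical exposure of forskolin-primed (10 uM, 48 h) H295R cells. Gain or loss of signal was fitted relative to DMSO baseline.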

Read-out in experiment [10]: Tumor necrosis factor receptor superfamily member 6 (Homo sapiens) (UniProt P25445)
The experiment is described as follows: LTEA_HepaRG_FAS: Life Technologies and Expression Analysis (LTEA) Assay for Fas cell surface death receptor (FAS) using HepaRG (AID 2283447). The conditions noted are these: mRNA level, 48 h; actives raise or lower the signal. The procedure, abridged: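 Differentiated HepaRG cells in serum-free induction medium were exposed 48 h to 8 half-log concentrations up to 100 uM in 0.5% DMSO, in duplicate. FAS mRNA was measured by qRT-PCR normalised to ACTB, GAPDH and POLR2A; bidirectional fit versus DMSO.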

Read-out in experiment [11]: Fatty acid synthase (Homo sapiens) (UniProt P49327)
Put plainly: LTEA_HepaRG_FASN: Life Technologies and Expression Analysis (LTEA) Assay for Fatty Acid Synthase (FASN) using HepaRG (AID 2283448). The conditions noted are these: mRNA level, 48 h; actives raise or lower the signal. A digest of the protocol: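 Differentiated human HepaRG cells were exposed for 48 h in serum-free induction medium to eight half-log concentrations up to 100 uM in 0.5% DMSO, in duplicate. FASN mRNA was quantified by TaqMan qRT-PCR, normalized to ACTB/GAPDH/POLR2A, and fitted bidirectionally against DMSO.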

Read-out in experiment [12]: Cyclin D2 (CCND2), CCND2 (gene 894)
Put plainly: LTEA_HepaRG_CCND2: Life Technologies and Expression Analysis (LTEA) Assay for Cyclin D2 (CCND2) using HepaRG (AID 2283449).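 Further: CCND2 transcript measured by TaqMan qRT-PCR and normalised to three housekeeping genes.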 The conditions noted are these: mRNA level, 48 h; actives raise or lower the signal. A digest of the protocol: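 Chemicals in 0.5% DMSO, eight half-log concentrations from 100 uM top, were applied in duplicate for 48 h to human HepaRG cells in serum-free induction medium. CCND2 mRNA by TaqMan qRT-PCR, normalised to ACTB/GAPDH/POLR2A; bidirectional fit versus DMSO.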

Read-out in experiment [13]: Cyclin Dependent Kinase Inhibitor 1A (CDKN1A), CDKN1A (gene 1026)
Put plainly: LTEA_HepaRG_CDKN1A: Life Technologies and Expression Analysis (LTEA) Assay for Cyclin Dependent Kinase Inhibitor 1A (CDKN1A) using HepaRG (AID 2283450). Particulars: mRNA level, 48 h; actives raise or lower the signal. The procedure, abridged: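 HepaRG, 48 h dosing, 8-pt half-log series from 100 uM top, 0.5% DMSO vehicle, duplicates. Readout: TaqMan qRT-PCR of CDKN1A transcript, housekeeping-normalized (ACTB, GAPDH, POLR2A). Up/down curve fit relative to DMSO.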

Read-out in experiment [14]: Cyclin D1 (CCND1), CCND1 (gene 595)
Put plainly: LTEA_HepaRG_CCND1: Life Technologies and Expression Analysis (LTEA) Assay for Cyclin D1 (CCND1) using HepaRG (AID 2283451). Particulars: mRNA level, 48 h; actives raise or lower the signal. A digest of the protocol: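 qRT-PCR (Fluidigm 96.96 array) read-out of transcript level, housekeeping-normalized (ACTB/GAPDH/POLR2A). HepaRG cells, 48 h chemical exposure, 8-point half-log series from 100 uM, 0.5% DMSO vehicle; gain or loss relative to DMSO baseline.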

Read-out in experiment [15]: catalase (CAT), CAT (gene 847)
The experiment is described as follows: LTEA_HepaRG_CAT: Life Technologies and Expression Analysis (LTEA) Assay for catalase (CAT) using HepaRG (AID 2283452). The conditions noted are these: mRNA level, 48 h; actives raise or lower the signal. The procedure, abridged:
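HepaRG cells in serum-free induction medium, 0.5% DMSO vehicle, exposed 48 h in duplicate over 8 half-log concentrations from 100 uM. CAT mRNA measured by qRT-PCR, normalized to ACTB, GAPDH, POLR2A; bidirectional fit versus DMSO.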

Read-out in experiment [16]: flavin-containing dimethylaniline monooxygenases 3 (FMO3), FMO3 (gene 2328)
The experiment is described as follows: LTEA_HepaRG_FMO3: Life Technologies and Expression Analysis (LTEA) Assay for flavin-containing dimethylaniline monooxygenases 3 (FMO3) using HepaRG (AID 2283453).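 On AC50: FMO3 transcript by TaqMan qRT-PCR normalized to ACTB GAPDH and POLR2A.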 Particulars: mRNA level, 48 h; actives raise or lower the signal. A digest of the protocol: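 HepaRG, 48 h exposure, 8-pt half-log series from 100 uM, 0.5% DMSO vehicle, duplicates; FMO3 transcript by Fluidigm TaqMan qRT-PCR, housekeeping-normalized; gain/loss fit vs DMSO.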

Read-out in experiment [17]: Cytochrome P450 (CYP1A1), CYP1A1 (gene 1543)
Put plainly: LTEA_HepaRG_CYP1A1: Life Technologies and Expression Analysis (LTEA) Assay for Cytochrome P450 (CYP1A1) using HepaRG (AID 2283454). Particulars: mRNA level, 48 h; actives raise or lower the signal. A digest of the protocol:
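qRT-PCR read-out: CYP1A1 transcript normalized to three housekeeping genes, fitted bidirectionally against 0.5% DMSO vehicle baseline. Human HepaRG cells, 48 h chemical exposure, 8-point half-log series topping at 100 uM.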

Read-out in experiment [18]: CFLAR gene, CFLAR (gene 8837)
Put plainly: LTEA_HepaRG_CFLAR: Life Technologies and Expression Analysis (LTEA) Assay for CFLAR gene using HepaRG (AID 2283455). The conditions noted are these: mRNA level, 48 h; actives raise or lower the signal. A digest of the protocol:
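Differentiated HepaRG cells in serum-free induction medium were exposed 48 h in duplicate to eight half-log concentrations up to 100 uM in 0.5% DMSO; mRNA measured by TaqMan qRT-PCR, normalized to ACTB, GAPDH, POLR2A; bidirectional fitting versus DMSO.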

Read-out in experiment [19]: Forkhead box O1 (FOXO1), FOXO1 (gene 2308)
Put plainly: LTEA_HepaRG_FOXO1: Life Technologies and Expression Analysis (LTEA) Assay for Forkhead box O1 (FOXO1) using HepaRG (AID 2283456). Particulars: mRNA level, 48 h; actives raise or lower the signal. The procedure, abridged: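 Differentiated HepaRG cells, in serum-free induction medium with 0.5% DMSO, exposed 48 h in duplicate to 8-point half-log series from 100 uM. FOXO1 mRNA measured by TaqMan qRT-PCR, normalized to ACTB, GAPDH, POLR2A; bidirectional fit versus DMSO.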

A short description of experiment [20]: CEETOX_H295R_TESTO: CeeTox H295R High-throughput Steroidogenesis Assay for Testosterone (TESTO) (AID 2283457). The conditions noted are these: actives raise or lower the signal. A digest of the protocol:
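Readout: testosterone quantified by HPLC-MS/MS (C18, ESI positive) after MTBE liquid-liquid extraction of culture medium. Cells were H295R, 48 h chemical exposure per OECD 456 with modifications. Gain or loss of signal fitted relative to DMSO.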

Structures are written as SMILES. Calls of active or inactive are those of the source. How the source made its calls: active means hit-call score of the fitted dose curve at least 0.9, where 1 is the maximum; inactive means score below 0.9.

The text below walks through data of PubChem BioAssay (EPA / NIEHS).

Chain of Fatty acid synthase (Homo sapiens) (P49327 whole entry, looked up): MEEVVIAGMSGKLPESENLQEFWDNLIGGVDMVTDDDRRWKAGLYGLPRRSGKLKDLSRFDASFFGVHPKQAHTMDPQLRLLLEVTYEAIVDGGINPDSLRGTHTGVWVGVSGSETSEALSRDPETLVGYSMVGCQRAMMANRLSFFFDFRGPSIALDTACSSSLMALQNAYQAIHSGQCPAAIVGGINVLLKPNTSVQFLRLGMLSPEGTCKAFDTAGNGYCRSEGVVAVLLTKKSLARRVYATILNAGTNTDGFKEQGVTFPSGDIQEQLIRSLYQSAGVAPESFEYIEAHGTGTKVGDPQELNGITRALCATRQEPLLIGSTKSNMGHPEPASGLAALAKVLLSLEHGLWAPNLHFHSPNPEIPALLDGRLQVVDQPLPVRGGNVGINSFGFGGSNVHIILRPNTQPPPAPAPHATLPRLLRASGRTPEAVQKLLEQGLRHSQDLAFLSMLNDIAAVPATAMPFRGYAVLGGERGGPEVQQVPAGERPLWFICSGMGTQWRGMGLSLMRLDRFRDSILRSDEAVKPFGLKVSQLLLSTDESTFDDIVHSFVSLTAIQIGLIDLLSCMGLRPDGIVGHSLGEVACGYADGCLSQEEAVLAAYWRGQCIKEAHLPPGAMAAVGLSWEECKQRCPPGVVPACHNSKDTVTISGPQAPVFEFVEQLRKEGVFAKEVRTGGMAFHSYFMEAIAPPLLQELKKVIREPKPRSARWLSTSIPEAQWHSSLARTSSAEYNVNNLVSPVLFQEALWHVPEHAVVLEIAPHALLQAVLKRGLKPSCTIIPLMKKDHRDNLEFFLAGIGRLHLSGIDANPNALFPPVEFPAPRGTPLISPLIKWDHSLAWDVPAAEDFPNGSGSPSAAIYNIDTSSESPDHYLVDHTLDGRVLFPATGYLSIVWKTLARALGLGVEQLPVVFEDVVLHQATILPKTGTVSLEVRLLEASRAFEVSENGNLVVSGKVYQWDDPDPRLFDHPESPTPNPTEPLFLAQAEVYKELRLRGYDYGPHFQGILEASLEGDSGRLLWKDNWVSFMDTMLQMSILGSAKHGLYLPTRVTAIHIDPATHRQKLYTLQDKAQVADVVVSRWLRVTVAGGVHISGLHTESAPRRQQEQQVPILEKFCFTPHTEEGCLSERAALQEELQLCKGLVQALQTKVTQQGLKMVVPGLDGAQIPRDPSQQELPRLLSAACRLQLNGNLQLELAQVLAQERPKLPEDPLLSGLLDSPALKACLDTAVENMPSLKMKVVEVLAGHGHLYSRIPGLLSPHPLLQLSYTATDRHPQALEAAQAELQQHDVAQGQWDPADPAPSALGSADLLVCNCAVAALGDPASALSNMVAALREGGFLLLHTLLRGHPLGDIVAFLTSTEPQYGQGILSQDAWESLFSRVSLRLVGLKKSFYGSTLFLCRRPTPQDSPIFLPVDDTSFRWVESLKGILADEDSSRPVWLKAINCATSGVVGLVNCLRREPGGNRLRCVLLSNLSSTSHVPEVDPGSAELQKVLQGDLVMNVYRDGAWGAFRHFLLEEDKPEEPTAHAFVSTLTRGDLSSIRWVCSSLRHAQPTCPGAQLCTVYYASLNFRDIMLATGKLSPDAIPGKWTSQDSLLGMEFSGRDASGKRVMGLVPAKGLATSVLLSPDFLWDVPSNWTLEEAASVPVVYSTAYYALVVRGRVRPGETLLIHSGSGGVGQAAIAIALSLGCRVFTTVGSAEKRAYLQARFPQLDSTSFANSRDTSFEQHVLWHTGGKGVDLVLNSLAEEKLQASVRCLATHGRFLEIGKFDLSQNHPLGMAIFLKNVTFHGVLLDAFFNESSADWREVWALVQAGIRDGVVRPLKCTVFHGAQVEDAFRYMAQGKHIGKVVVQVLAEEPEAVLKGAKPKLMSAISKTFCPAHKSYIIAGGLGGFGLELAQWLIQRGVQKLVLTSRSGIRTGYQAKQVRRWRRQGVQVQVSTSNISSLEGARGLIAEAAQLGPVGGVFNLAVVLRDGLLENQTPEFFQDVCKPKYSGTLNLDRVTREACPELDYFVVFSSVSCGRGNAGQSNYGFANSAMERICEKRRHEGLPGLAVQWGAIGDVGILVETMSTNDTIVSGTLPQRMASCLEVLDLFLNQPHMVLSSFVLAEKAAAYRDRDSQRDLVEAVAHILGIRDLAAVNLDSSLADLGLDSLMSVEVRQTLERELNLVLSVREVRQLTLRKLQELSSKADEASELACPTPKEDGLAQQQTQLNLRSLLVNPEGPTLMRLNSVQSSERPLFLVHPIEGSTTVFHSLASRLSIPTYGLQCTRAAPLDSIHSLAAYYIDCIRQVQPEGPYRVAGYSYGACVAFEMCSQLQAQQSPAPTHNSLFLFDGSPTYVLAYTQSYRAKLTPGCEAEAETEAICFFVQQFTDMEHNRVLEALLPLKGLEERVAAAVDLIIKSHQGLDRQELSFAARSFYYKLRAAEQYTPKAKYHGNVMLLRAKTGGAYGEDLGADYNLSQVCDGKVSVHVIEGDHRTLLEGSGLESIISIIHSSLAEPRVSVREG

As a reminder, the AC50 is the concentration at which the activity in the assay is half-maximal. With `CCN(CC)C(=S)SSC(=S)N(CC)CC`, the result in experiment [1], in experiment [2], in [3], in experiment [4], in experiment [5] and in experiment [6] was inactive. Also, the compound was classed as inactive in experiment [7], in experiment [8], in experiment [9], in experiment [10], in experiment [11] and in experiment [12]. The call in experiment [13], in [14], in experiment [15], in experiment [16], in experiment [18] and in experiment [19] was inactive. For the same compound, the compound was classed as inactive in experiment [20]. Moreover, the AC50 in experiment [17] is 51000 nM (active).
For the compound `CC(=O)c1ccccc1`, the compound was called inactive in experiment [10], in [11], in experiment [12], in [13], in experiment [14] and in [15]. In addition, the compound was called inactive in [16], in experiment [18] and in experiment [19]. Further, the AC50 in [17] was 76700 nM (active).
`COc1cc2c(c(OC)c1OC)-c1ccc(OC)c(=O)cc1[C@@H](NC(C)=O)CC2`: the outcome in experiment [1], in experiment [2], in experiment [3], in [4], in [5] and in experiment [6] was inactive. Further, the outcome in [7], in [8], in experiment [9], in experiment [12], in experiment [13] and in experiment [20] was inactive. Also, the AC50 in [10] was 79.9 nM (active); in experiment [11], 57.5 nM (active); in experiment [14], 17.8 nM (active); in [15], 77.2 nM (active); in [16], 47.7 nM (active); in experiment [17], 57.5 nM (active). The figures for the AC50 in experiment [18] and in [19] were 66.3 nM (active) and 30.9 nM (active), respectively.
